# From PubChem BioAssay (Tox21)
# Inconclusive results are not listed. A call without a number means that no potency is given here. Calls of active or inactive are those of the source. Unless noted, the call rests on the fitted dose curve; in most records, active means well fitted curve in the direction sought with a large enough effect in the repeat runs; inconclusive means weak or mixed curves; inactive means no such curve, though single readings can be large; an effect the other way counts as inactive or inconclusive.
# Biological target: Estrogen receptor (Homo sapiens) (UniProt P03372)
# Sequence (P03372 whole entry, looked up): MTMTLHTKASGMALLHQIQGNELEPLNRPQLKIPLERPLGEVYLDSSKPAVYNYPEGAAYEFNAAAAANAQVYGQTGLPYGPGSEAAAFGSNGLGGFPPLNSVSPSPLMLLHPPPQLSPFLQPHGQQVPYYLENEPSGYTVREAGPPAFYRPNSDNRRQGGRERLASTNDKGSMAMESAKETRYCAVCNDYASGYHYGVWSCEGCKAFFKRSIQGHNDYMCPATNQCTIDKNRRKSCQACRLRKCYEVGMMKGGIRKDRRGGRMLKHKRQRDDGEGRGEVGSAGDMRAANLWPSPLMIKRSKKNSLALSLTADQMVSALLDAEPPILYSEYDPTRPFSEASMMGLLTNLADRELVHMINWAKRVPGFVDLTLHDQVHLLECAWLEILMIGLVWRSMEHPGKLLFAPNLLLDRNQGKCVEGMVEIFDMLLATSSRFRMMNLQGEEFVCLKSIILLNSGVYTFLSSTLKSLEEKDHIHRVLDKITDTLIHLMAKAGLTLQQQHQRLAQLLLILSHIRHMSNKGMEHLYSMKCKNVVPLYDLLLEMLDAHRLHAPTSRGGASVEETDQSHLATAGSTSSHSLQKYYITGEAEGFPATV
# Test: qHTS assay to identify small molecule antagonists of the estrogen receptor alpha (ER-alpha) signaling pathway using the BG1 cell line in the presence of 0.1 nM 17-beta-estradiol (AID 1259244); further: nearly all actives have a fitted effect of over 50% in size
# Conditions: VM7Luc4E2 (BG1) ERE-luciferase, antagonist mode, 0.1 nM E2, 22 h; series mostly up to 92.4 µM
# Outline: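 VM7Luc4E2 cells (endogenous full-length ER-alpha, 4×ERE-luciferase), kept 5 days in phenol red-free, charcoal-stripped FBS medium; 4,000 cells/well. Compounds added with 0.1 nM (final) 17beta-estradiol, 22 hr at 37C; luminescence read with ONE-Glo after 30 min.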
row,SMILES,outcome
1,CC(C)CCOC(=O)CC(C)C,inactive
2,Nc1cc(N)cc(C(=O)O)c1,inactive
3,CCO[Si](C)(OCC)OCC,inactive
4,COc1ccc(COC=O)cc1,inactive
5,CCC(=O)Nc1cccc(N)c1,inactive
6,O=S(=O)(O)c1ccccc1O,inactive
7,CC(C)(C)C(=O)/C=C/c1ccc(Cl)cc1,inactive
8,CCCCC1CCCCC(=O)O1 (centres undefined),inactive
9,CC(C)c1cccc(C(C)C)c1N,inactive
10,Nc1ncnc2c1ncn2Cc1c(F)cccc1Cl,inactive
11,CC(=O)O[C@H](CC(=O)[O-])C[N+](C)(C)C,inactive
12,O=C1OC(=O)c2cc([N+](=O)[O-])ccc21,inactive
13,CO[Si](CCCNCCC[Si](OC)(OC)OC)(OC)OC,inactive
14,CC(C)=CC(=O)O,inactive
15,C=CCOCC(O)CS(=O)(=O)O (centres undefined),inactive
16,C(=C(c1ccccc1)c1ccccc1)c1ccccc1,inactive
17,Oc1ccc2c(c1)OC[C@@H](N1CCC(O)(c3ccc(F)cc3)CC1)[C@H]2O,inactive
18,CCCC(C)C(=O)O (centres undefined),inactive
19,CC/C=C\C#N,inactive

# System: not listed separately
# Test: qHTS assay to identify small molecule phospholipidosis (PLD) inducers (AID 1259344; active means well fitted curve in the direction sought with a large enough effect; an effect the other way counts as inactive or inconclusive)
# Conditions: HepG2 phospholipidosis, LipidTOX Red imaging, 24 h; series mostly up to 38.3 µM
# Outline: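 Phospholipidosis is scored by imaging LipidTOX-stained pits in HepG2 cells exposed to compound for 24 h at 37 C; pit counts and integrated intensities per well and per cell serve as outputs.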
row,SMILES,Potency
1,O=C(O)/C=C/c1ccc(Cn2ccnc2)cc1,inactive
2,NC1CCN(c2cccc(Cl)n2)CC1,inactive
3,C[C@H]1O[C@@H](n2cc(F)c(=O)[nH]c2=O)[C@H](O)[C@@H]1O,inactive
4,NS(=O)(=O)c1cc2c(cc1C(F)(F)F)NC(Cc1ccccc1)NS2(=O)=O (centres undefined),inactive
5,Cc1cc(C)c(NC(=O)CN(CC(=O)O)CC(=O)O)c(C)c1Br,inactive
6,CC(C)CCCC(C)CCCC(C)CCCCC(C)CCCC(C)CCCC(C)C (centres undefined),inactive
7,CN(C)CCn1nnnc1SCC1=C(C(=O)O)N2C(=O)[C@@H](NC(=O)Cc3csc(N)n3)[C@H]2SC1,inactive
8,OC/C=C/c1ccccc1,inactive

# System: not listed separately
# Test: qHTS assay to identify small molecule HDAC inhibitors (AID 1259364); further: nearly all actives have a fitted effect of over 45% in size; further: potency means the concentration at half of the fitted maximal effect; on activity change, negative = inhibition: top concentration of the series differs between compounds
# Conditions: HCT-116 HDAC-Glo I/II luminescence, 2 h; series mostly up to 92.4 µM
# Outline: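 Wild-type HCT-116 cells, plated overnight at 37 C, exposed to compounds 2 hr at 37 C; luminogenic HDAC-Glo substrate then added 30 min at room temperature. Luminescence reports relative endogenous class I/II HDAC activity.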
SMILES,Potency,"activity change, negative = inhibition"
NC1CCN(c2cccc(Cl)n2)CC1,inactive,
C[C@H]1O[C@@H](n2cc(F)c(=O)[nH]c2=O)[C@H](O)[C@@H]1O,inactive,
CCN1CCCC1CNC(=O)c1cc(S(N)(=O)=O)ccc1OC (centres undefined),inactive,
COc1ccc(COC=O)cc1,inactive,
C#CC(O)CCCCC (centres undefined),inactive,
COC(=O)c1ccc(C(=O)OC)c(C(=O)OC)c1,inactive,
NS(=O)(=O)c1cc2c(cc1C(F)(F)F)NC(Cc1ccccc1)NS2(=O)=O (centres undefined),inactive,
N#CC1(O)CCCCC1,inactive,
O=C1OC(=O)c2cc([N+](=O)[O-])ccc21,inactive,
CCCCCCCCCCC1CO1 (centres undefined),inactive,
CCCC=O,inactive,
Cc1cc(C)c(NC(=O)CN(CC(=O)O)CC(=O)O)c(C)c1Br,inactive,
Cc1ccccc1C(=O)O,30.1 µM (active),
FC(F)(F)C(F)(F)C(F)(F)C(F)(F)C(F)(F)C(F)(F)C(F)(F)C(F)(F)C(F)(F)C(F)(F)F,,-3.49% [at 8.39 µM] (inactive)
CC(C)CCCC(C)CCCC(C)CCCCC(C)CCCC(C)CCCC(C)C (centres undefined),inactive,
C1C2OC2C2C1C1CC2C2OC12 (centres undefined),inactive,
CN(C)CCn1nnnc1SCC1=C(C(=O)O)N2C(=O)[C@@H](NC(=O)Cc3csc(N)n3)[C@H]2SC1,inactive,
CSc1ccc(C=O)cc1,inactive,
Oc1ccc2c(c1)OC[C@@H](N1CCC(O)(c3ccc(F)cc3)CC1)[C@H]2O,2.37 µM (active),
OC/C=C/c1ccccc1,inactive,
C#CC(C)(O)CC(C)C (centres undefined),inactive,
CCCC(C)C(=O)O (centres undefined),inactive,
